For 16 compounds, growth results are on record in PubChem BioAssay (NCI).

The panel holds about 83,000 compounds, 20% with a hit somewhere; the sample as a whole holds those more often.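 Single-dose data. Exposure time 48 hours. Values below 10 considered active.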 A number with no mark means an inactive call. Active and inactive are the calls of the source.

Among the test systems are DU-145 prostate; K-562 leukemia; MALME-3M melanoma; MDA-MB-231 breast; RXF 393 renal; SF-268 CNS; SF-295 CNS; SF-539 CNS; UACC-257 melanoma; M14 melanoma.
Experiment in all cases: NCI-60 one-dose screen, 48 h (100 = growth as untreated, 0 = no growth, -100 = all killed)
Conditions in all cases: 10 µM unless noted

As to `CCOc1nc(-c2ccccc2)cc2c(O)c(C(=O)NN)[nH]c(=O)c12`, the growth in the assay on DU-145 prostate was 120%; in the assay with K-562 leukemia it was 134%; in the assay with MALME-3M melanoma it was 112%; in the assay with MDA-MB-231 breast, 99.3%; with RXF 393 renal it was 108%; in the assay on SF-268 CNS, 86.2%. For the same compound, the growth in the assay with SF-295 CNS is 107%; with SF-539 CNS, 96.9%; in the assay on UACC-257 melanoma, 103%; in the assay with M14 melanoma, 98.8%.
With `Cc1ccccc1NC(=O)c1sc2nc(C)c(C(=O)/C=C/c3ccccc3)cc2c1N`, the growth was 10.5% in the assay on DU-145 prostate; 13% in the assay with K-562 leukemia; 59.7% in the assay on MALME-3M melanoma; 3.85% (active) with MDA-MB-231 breast; -26.7% (active) in the assay on RXF 393 renal; 11.8% in the assay with SF-268 CNS. Moreover, the growth is 14% with SF-295 CNS, -34.4% (active) in the assay with SF-539 CNS, 68.5% with UACC-257 melanoma and 4.85% (active) with M14 melanoma.
For the compound `COc1cc(CNS(=O)(=O)c2ccc(C)cc2)ccc1OCc1cn(-c2ccc(F)cc2)nn1`, the growth in the assay on DU-145 prostate was 95.9%; with K-562 leukemia, 65.3%; with MALME-3M melanoma, 94.9%; in the assay on MDA-MB-231 breast, 91%; in the assay on RXF 393 renal, 93.2%; in the assay with SF-268 CNS it was 91.8%. The growth in the assay on SF-295 CNS was 90.1%; with SF-539 CNS, 89.3%; in the assay on UACC-257 melanoma, 89.9%; in the assay on M14 melanoma, 97.1%.
With `O=C(Cn1c(=O)sc2ccccc21)NNS(=O)(=O)c1ccccc1[N+](=O)[O-]`, the growth with DU-145 prostate is 105%; in the assay with K-562 leukemia, 98.9%; with MALME-3M melanoma, 99.9%; in the assay on MDA-MB-231 breast it was 104%; in the assay on RXF 393 renal it was 119%; with SF-268 CNS, 97%. In addition, the growth is 103% with SF-295 CNS, 99% in the assay on SF-539 CNS, 99.7% in the assay with UACC-257 melanoma and 99.4% in the assay with M14 melanoma.
As for `O=C(O)c1[nH]c(=O)[nH]c(=O)c1[N+](=O)[O-]`, the growth with DU-145 prostate is 134%; in the assay with K-562 leukemia it was 89.7%; with MALME-3M melanoma, 124%; with MDA-MB-231 breast it was 110%; with RXF 393 renal it was 113%; in the assay on SF-268 CNS, 117%. Moreover, the growth in the assay on SF-295 CNS is 104%; in the assay with SF-539 CNS, 103%; in the assay with UACC-257 melanoma it was 97.7%; in the assay on M14 melanoma it was 110%.
In the case of `O=C(/C=C/c1cccs1)c1ccc(Cl)nc1`, the growth in the assay with DU-145 prostate was 106%; in the assay on K-562 leukemia, 97.1%; in the assay with MALME-3M melanoma it was 95.7%; with MDA-MB-231 breast it was 116%; with RXF 393 renal, 119%; in the assay on SF-268 CNS, 102%. For the same compound, the growth in the assay on SF-295 CNS was 101%; in the assay on SF-539 CNS, 101%; in the assay with UACC-257 melanoma, 100%; in the assay with M14 melanoma, 101%.
For `CCOC(=O)CNP(=O)(OC[C@@H](Cc1ccccc1)NC(=O)c1cc2ccccc2s1)Oc1ccccc1` (stereo not given in full), the growth in the assay on DU-145 prostate was 88.8%; in the assay with K-562 leukemia, 19.4%; in the assay with MALME-3M melanoma it was 69.3%; with MDA-MB-231 breast, 77%; in the assay on RXF 393 renal, 84.4%; with SF-268 CNS it was 85.6%. Further, the growth is 88.5% in the assay with SF-295 CNS, 78.9% with SF-539 CNS, 81.2% in the assay with UACC-257 melanoma and 59.6% in the assay with M14 melanoma.
`Clc1ccc(CNc2c3ccccc3nc3ccccc23)cc1`: the growth with DU-145 prostate is 54.8%; in the assay on K-562 leukemia, 4.34% (active); in the assay on MALME-3M melanoma it was 39.6%; in the assay with MDA-MB-231 breast, 54.8%; in the assay on RXF 393 renal it was 29.7%; in the assay on SF-268 CNS it was 67.9%. The growth in the assay with SF-295 CNS is 59.6%; in the assay with SF-539 CNS it was 30.3%; in the assay with UACC-257 melanoma, 76.1%; with M14 melanoma, 53.3%.
Turning to `C1=C(N2CCCC2)CCC1`, the growth with DU-145 prostate is 108%; with K-562 leukemia, 120%; in the assay with MALME-3M melanoma it was 100%; in the assay on MDA-MB-231 breast it was 98.8%; in the assay on RXF 393 renal it was 93.1%; in the assay with SF-268 CNS it was 107%. Moreover, the growth in the assay with SF-295 CNS was 104%; with SF-539 CNS, 87.4%; in the assay on UACC-257 melanoma it was 89.8%; in the assay on M14 melanoma, 96.2%.
For the compound `CN1CCN(Cc2ccc(NC(=O)c3cncc(C#Cc4cnc(N)c5ccccc45)c3)cc2C(F)(F)F)CC1`, the growth is -97.6% (active) with DU-145 prostate; -13.3% (active) with K-562 leukemia; -88.6% (active) in the assay with MALME-3M melanoma; -86.2% (active) with MDA-MB-231 breast; -96.2% (active) with RXF 393 renal; -61.1% (active) in the assay on SF-268 CNS. For the same compound, the growth in the assay with SF-295 CNS is -87.4% (active); in the assay with SF-539 CNS, -97.8% (active); in the assay with UACC-257 melanoma, -90.1% (active); in the assay on M14 melanoma it was -79.3% (active).
As to `NC(=O)CCC(C(=O)O)N1C(=O)c2ccc(O)cc2C1=O` (stereo not given), the growth is 118% in the assay with DU-145 prostate; 72.2% in the assay with K-562 leukemia; 157% in the assay on MALME-3M melanoma; 113% with MDA-MB-231 breast; 115% in the assay on RXF 393 renal; 111% in the assay on SF-268 CNS. The growth in the assay on SF-295 CNS was 91.7%; with SF-539 CNS, 106%; in the assay with UACC-257 melanoma, 107%; in the assay on M14 melanoma, 108%.
In the case of `CCN(CC)CCCN1C(=O)c2c(c(C)c3c(oc4cc(O)ccc43)c2C)C1=O`, the growth was -61.7% (active) with DU-145 prostate; -14.4% (active) in the assay with K-562 leukemia; -80.4% (active) in the assay with MALME-3M melanoma; -80.3% (active) with MDA-MB-231 breast; 75.7% with RXF 393 renal; -41.4% (active) with SF-268 CNS. The growth in the assay with SF-295 CNS is 110%; in the assay on SF-539 CNS it was 96.4%; in the assay on UACC-257 melanoma it was 94.5%; in the assay with M14 melanoma, -88.8% (active).
With `Nc1c(C(=O)Nc2ccccc2Cl)sc2nc3c(cc12)C(O)CCC3` (stereo not given), the growth was 14.4% with DU-145 prostate; 10.9% in the assay on K-562 leukemia; 76.2% in the assay on MALME-3M melanoma; 58.2% with MDA-MB-231 breast; 19.6% with RXF 393 renal; 65.6% with SF-268 CNS. The growth with SF-295 CNS is 22.8%; in the assay with SF-539 CNS, 3.94% (active); with UACC-257 melanoma, 56.8%; in the assay on M14 melanoma it was 19.9%.
Turning to `CCOC(=O)c1cc2c(=O)oc3ccccc3c2oc1=O`, the growth is 116% in the assay on DU-145 prostate; 122% in the assay with K-562 leukemia; 105% in the assay with MALME-3M melanoma; 101% with MDA-MB-231 breast; 99.8% in the assay on RXF 393 renal; 108% with SF-268 CNS. Moreover, the growth was 110% in the assay with SF-295 CNS, 100% in the assay with SF-539 CNS, 105% in the assay on UACC-257 melanoma and 118% in the assay on M14 melanoma.
On to `OCCNCCCOc1ccc2ncnc(Nc3ccc(Oc4cccc(C(F)(F)F)c4)c(Cl)c3)c2c1`, for which the growth in the assay on DU-145 prostate is 16.3%; in the assay with K-562 leukemia, 1.39% (active); with MALME-3M melanoma it was 41.1%; in the assay with MDA-MB-231 breast, -18% (active); with RXF 393 renal, -49.3% (active); in the assay on SF-268 CNS, 56%. Moreover, the growth is 39.7% in the assay with SF-295 CNS, -46.3% (active) in the assay with SF-539 CNS, 54.9% in the assay on UACC-257 melanoma and -60.3% (active) with M14 melanoma.
For `CCN(CC)CCOc1ccc(-c2c(-c3ccccc3)c(=O)oc3ccccc23)cc1`, the growth in the assay on DU-145 prostate was 121%; in the assay with K-562 leukemia, 92.1%; in the assay on MALME-3M melanoma, 87.2%; in the assay on MDA-MB-231 breast, 88.7%; in the assay on RXF 393 renal, 71.9%; in the assay on SF-268 CNS, 87.4%. Moreover, the growth is 104% with SF-295 CNS, 92.6% with SF-539 CNS, 86.3% with UACC-257 melanoma and 88.2% in the assay with M14 melanoma.
